Assay outcomes as filed in PubChem BioAssay.
This is a sample that favours compounds with a hit; in the whole collection about 10% have one here.
JMJD2A Tudor: inhibitors of human JMJD2A Tudor domain | O75164 | AlphaScreen JMJD2A-Tudor / H3K4me3 peptide binding | 4.4% of 390,000 active | Potency, µM (highest dose often 114 µM), for inactives: at the highest dose activity change, negative = inhibition, hits mostly inhibitors; further: on the % scale 0 is the no-effect control and ±100 the full control effect; nearly all actives have a fitted effect of over 50% in size
GLS inhibitor: inhibitors of human glutaminase (GLS); 0.21% of 410,000 active; O94925; Potency, µM (highest dose often 45.5 µM), for the others: at the highest dose activity change, negative = inhibition, hits mostly inhibitors; GLS enzymatic activity, qHTS titration; further: on the % scale 0 is the no-effect control and ±100 the full control effect
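Enzyme dispensed in phosphate buffer (45 mM, pH 8.2, 0.02% Tween-20), compounds pinned in, then 1 mM L-glutamine solution and the glutamate oxidase–HRP–Amplex Red mix added; fluorescence read immediately and again after 30 min at room temperature.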
L3MBTL1 inh: L3MBTL1 (human) inhibition; Potency, µM (doses to about 57.1 µM), inactives show at the top dose activity, negative = inhibition, usual class: inhibitors; 0.66% of 230,000 active; Q9Y468; AID 485360; AlphaScreen L3MBTL1–H3K9me1 peptide binding; further: on the % scale 0 is the no-effect control and ±100 the full control effect; nearly all actives have a fitted effect of over 60% in size
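L3MBTL1 50 nM + b-AHA-H3(1-15)K9me1 75 nM, 30 min RT; compound added, 30 min RT; streptavidin donor/Ni-chelate acceptor beads 10 ug/mL each final, 30 min RT dark; AlphaScreen read.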
HP1b chromo inh: blocks HP1-beta chromodomain binding to methylated histone tails; AID 540317; 0.56% of 390,000 active; AlphaScreen HP1-beta / biotin-H3K9me3 peptide binding; Potency, µM (series often up to 114 µM), inactives show at the highest dose activity change, negative = inhibition, usual class: inhibitors; further: nearly all actives have a fitted effect of over 70% in size
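AlphaScreen: HP1-beta (50 nM) preformed 30 min with biotin-H3(1-18)K9me3 peptide (50 nM) in PBS pH 7.4, 0.01% Tween-20. Compound added for 30 min at RT, then streptavidin donor/nickel chelate acceptor beads (10 ug/mL) for 30 min.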
BAZ2B block: inhibitors of human BAZ2B bromodomain | Potency, µM (top dose mostly 114 µM), inactives show at the highest dose activity change, negative = inhibition, usual class: inhibitors | Q9UIF8 | AlphaScreen BAZ2B-H3K14Ac peptide displacement | 4.4% of 360,000 active; further: on the % scale 0 is the no-effect control and ±100 the full control effect; nearly all actives have a fitted effect of over 60% in size
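In this displacement format the biotinylated H3(5-23) peptide acetylated at Lys14 serves as ligand at 50 nM, with BAZ2B at 50 nM in PBS pH 7.4 containing 0.01% Tween-20. Donor and acceptor beads are 10 ug/mL final.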
G9a inh: blocks human histone lysine methyltransferase G9a | AID 504332 | 8.8% of 350,000 active | Potency, µM (series often up to 102 µM), inactives show at the top dose activity, negative = inhibition, actives largely listed as inhibitors | Q96KQ7 | G9a H3K9 monomethylation, AlphaScreen, 2 h; further: on the % scale 0 is the no-effect control and ±100 the full control effect; nearly all actives have a fitted effect of over 75% in size
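G9a (20 nM) was preincubated 15 min with compound, then reacted 2 h at room temperature with 500 nM biotin-H3K9 peptide and 20 µM SAM. Monomethyl-H3K9 detected by AlphaScreen using anti-H3K9me1 antibody.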
* hit, by the source's call; u = inconclusive; x = not tested or not shown; ! = a repeat was not active; [ ] = another dose, or the depositor's remark. The call rests on the fitted dose curve; in most records, active means well fitted curve in the direction sought with a large enough effect; inconclusive means small, poorly fitted or top-dose-only effect, or another doubt; inactive means no such curve, though single readings can be large; an effect the other way counts as inactive or inconclusive. Potency means the concentration at half of the fitted maximal effect.

SMILES	JMJD2A Tudor	GLS inhibitor	L3MBTL1 inh	HP1b chromo inh	BAZ2B block	G9a inh
N#Cc1ccc(N=c2ssnc2Cl)cc1	22.4µM*	u	5.7%	7.08µM*	35.5µM*	u
CCN(CC)c1ccc(-n2c(O)c(C=C3N=c4ccccc4=N3)sc2=S)cc1	-22.3%	1.7%	1.9%	20.7%	5.0%	u
Cc1ccc(/C(O)=C2\C(=O)C(=O)N(C)C2c2ccc([N+](=O)[O-])cc2)cc1 (stereo not given)	-7.0%	11.5%	-1.1%[2.29 µM]	30.0%	-21.4%	7.6%[0.501 µM]
Nc1ccc2nc(C3CCCCC3)[nH]c2c1	-17.4%	u	-23.9%	12.7%	56.2µM*	u
CC1CN(c2ccc([N+](=O)[O-])c(NCCOc3ccc(Cl)cc3)c2)CC(C)N1 (stereo not given)	31.6µM*	-7.6%	-18.7%	u	11.2µM*	44.7µM*
COc1ccccc1C1C(C(=O)c2ccc(C)o2)=C(O)C(=O)N1c1cc(C)on1 (stereo not given)	-10.3%	-6.7%	x	22.3%	u	89.1µM*
Cc1cc(C)n2[nH]c(=O)c(N=Nc3ccc(S(N)(=O)=O)cc3)c2n1	u	0.4%	-2.9%	22.5%	-21.8%	-43.4%
CCCCCOC(=O)C1[C@H]2C(=O)N(Cc3cccs3)C[C@]23C=C[C@H]1O3 (stereo not given in full)	-17.9%	3.6%	10.2%	25.5%	-2.3%	9.9%[59 µM]
O=C(O)CNC(=O)CC1S/C(=N/N=C/c2ccccc2O)NC1=O (stereo not given)	u	-16.8%	x	14.4%	50.1µM*	7.9%
COC(=O)c1ccc(N2C(=O)CC(N(C)CCc3ccc(OC)c(OC)c3)C2=O)cc1 (stereo not given)	-7.6%	9.8%	0.4%	39.4%	1.1%	35.5µM*
COc1ccc(CC2(C)OC(c3ccc(C)cc3)=NN2C(C)=O)cc1 (stereo not given)	0.3%	4.6%	16.8%	25.9%	10.6%	9.6%
Cn1c(-c2cccc(Br)c2)cnc1NCc1ccccc1O	20µM*	18.0%	-15.5%	u	50.1µM*	x
Cc1ccc(/C=N/NC(=O)CSc2nc3ccccc3[nH]2)o1	-24.7%	-13.6%	x	2.0%	u	44.7µM*
Fc1ccccc1N1CCN(C2CCN(Cc3c[nH]c4ccccc34)CC2)CC1	-6.1%	17.5%	-14.2%	22.6%	0.5%	-5.5%[59 µM]
CCOC(=O)c1c(C)oc2nc(C)nc(NCCc3ccc(SC)cc3)c12	-7.4%	-12.2%	x	43.6%	4.3%[57.1 µM]	-19.1%[59 µM]
COc1cccc(-c2nnc3n2N=C(c2ccccc2OC)CS3)c1	-24.8%	x	x	x	x	x
COc1ccc(-n2c(=S)[nH]c3cc(C(=O)NCCCN4CCOCC4)ccc3c2=O)c(OC)c1	u	-11.5%	-14.2%	47.0%	-13.7%	u
COC(=O)CCC(=O)Nc1ccc(N=Nc2ccccc2)cc1	u	5.8%	-13.2%	6.4%	39.8µM*	10µM*
COC(=O)C(Cc1c[nH]c2ccccc12)NC(=O)c1cc(-c2ccc(OC)c(OC)c2)oc1C (stereo not given)	50.1µM*	6.4%	-14.9%	-38.8%	-4.4%	50.1µM*
N#Cc1ccc2c(c1)C[C@]1(c3ccsc3)Oc3c(c(=O)oc4ccccc34)C2O1	x	x	x	x	12.6µM*	6.5%[2.33 µM]
COc1ccc(OC)c(CCNC(=O)CCCn2c(=O)c3cccn3c3ccccc32)c1	-7.2%	-0.1%	x	18.2%	-7.9%	-1.9%[59 µM]
